Source: PubChem
D3 antag: antagonists of human D3 dopamine receptor; AID 652054; max response, negative = inhibition, %; 2.5% of 360,000 active; D3R cells, DiscoveRx beta-arrestin luminescence, antagonist mode; hits give low values; in the data active = max response below about -50%; inconclusive = no clear call, values can overlap the other calls; note: % is set by controls: 0 for no effect and ±100 for the full control effect
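Cells plated overnight at 1500 cells/well, then exposed to library compounds with dopamine controls for 90 minutes at 37 degrees C. DiscoveRx reagent added for 30–60 minutes at room temperature; luminescence read, quantitative HTS format.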
LDHA inh: inhibitors of human lactate dehydrogenase A; purified LDHA, NADH/diaphorase-resazurin fluorescence; hits give low values; activity change, % (values are at about 110 or 230 µM); 0.15% of 480,000 active; AID 1347041; in the data active = activity change below about -30%; inconclusive = mostly about -25% to -30%;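 note: plate controls were DMSO wells for no effect and wells without enzyme for full effect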
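Enzyme activity of human lactate dehydrogenase 5 (2 nM; 0.06 mM NADH, 0.2 mM pyruvate, 5 min, RT) is measured via a resazurin/diaphorase fluorescence readout of residual NADH.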
D3 ag: activates the human D3 dopamine receptor; max activation, %; D3R DiscoveRx beta-arrestin cells, luminescence, 90 min; 0.58% of 410,000 active; AID 652048; in the data active = max activation above about 30%; note: 0% is about no effect
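Cells at 1500/well, incubated overnight, then treated with pinned compounds (dopamine as control) for 90 min at 37 degrees C. DiscoveRx reagent added for 30 - 60 minutes at room temperature; luminescence read.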
PI4K2A block: blocks human PI4K2A kinase activity; purified PI4K2A, ADP-Glo luminescence, 1 h; hits give low values; activity change, negative = inhibition, % at 76.9 µM; 0.13% of 420,000 active; in the data active = activity change below about -50%; inconclusive = mostly about -30% to -49%;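 note: -100% = wells without enzyme as full effect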
Target sequence (Q9BTU6 whole entry, looked up): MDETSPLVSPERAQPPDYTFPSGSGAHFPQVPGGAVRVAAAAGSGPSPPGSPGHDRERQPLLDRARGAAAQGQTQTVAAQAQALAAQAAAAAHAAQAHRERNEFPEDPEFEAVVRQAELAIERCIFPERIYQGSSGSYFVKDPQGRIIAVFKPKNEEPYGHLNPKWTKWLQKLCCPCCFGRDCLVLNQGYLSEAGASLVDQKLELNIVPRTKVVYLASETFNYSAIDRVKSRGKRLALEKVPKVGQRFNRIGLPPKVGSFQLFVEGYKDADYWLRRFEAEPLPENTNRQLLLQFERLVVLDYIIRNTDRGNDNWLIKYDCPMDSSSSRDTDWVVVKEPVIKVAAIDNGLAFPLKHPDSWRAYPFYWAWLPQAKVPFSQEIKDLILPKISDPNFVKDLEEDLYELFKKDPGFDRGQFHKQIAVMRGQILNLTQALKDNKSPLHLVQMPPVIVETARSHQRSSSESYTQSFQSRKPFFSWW
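ADP-Glo luminescence measured ADP generated by PI4K2A enzyme (4 ug/mL before mixing) with 1.2 mM PI substrate (pre-mix) and 300 microM ATP (pre-mix). Tris pH7.5 buffer with MgCl2, Triton X-100; 1 h reaction at ambient temperature.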
Akt phos inh: inhibitors of Akt phosphorylation; 0.32% of 360,000 active; activity change, % for hits at 50 µM; Neuro2A IGF-stimulated pAkt S473 HTRF, 20 min; hits give low values; AID 651550; in the data active = activity change below about -80%; inconclusive = mostly about -51% to -80%; note: % is set by controls: 0 for no effect and ±100 for the full control effect
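Neuro2A cells (4,500/well, DMEM with 0.5% FBS) were treated with compound at a single 50 µM final concentration, stimulated with 6 nM IGF for 20 min at 37 °C, and lysed. Phospho-Akt Ser473 was read by HTRF as 665/615 ratio ×10^4.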
RGS4 inh: human RGS4 inhibition | P49798 | 0.039% of 390,000 active | AID 504845 | Transcreener GDP fluorescence polarization, RGS4-accelerated GTP hydrolysis | Potency, µM (titrated, usually from 114 µM), without a hit: at the top dose activity change, negative = inhibition, hits mostly inhibitors; active = well fitted inhibition curve with a large enough effect; inconclusive = small, poorly fitted or top-dose-only effect; inactive = no such curve, though single readings can be large or run the other way; note: potency is the fitted concentration of half-maximal effect; % is set by controls: 0 for no effect and ±100 for the full control effect; nearly all actives have a fitted effect of over 75% in size
Target sequence (P49798 whole entry, looked up): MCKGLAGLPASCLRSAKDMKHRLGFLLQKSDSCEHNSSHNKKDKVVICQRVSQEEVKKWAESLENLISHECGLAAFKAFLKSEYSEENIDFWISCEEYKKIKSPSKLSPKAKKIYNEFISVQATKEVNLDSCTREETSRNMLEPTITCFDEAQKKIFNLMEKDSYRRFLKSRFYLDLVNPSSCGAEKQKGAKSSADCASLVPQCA
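MLSMR compounds (23 nl, pin-transferred) preincubated 10 min at room temperature with a 500nM (2x) first reagent, then RGS4 at 900nM (2x) plus Transcreener GDP mix added; fluorescence polarization (620/688 nm) read before and after 90 min at 30 °C.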
* = called active by the depositor; i = inactive; ? = inconclusive; . = no result given; ! = a repeat was not active; [ ] = remark or other dose. Hits are enriched below; roughly 2.8% of the tested compounds scored in any of these assays.

SMILES	D3 antag	LDHA inh	D3 ag	PI4K2A block	Akt phos inh	RGS4 inh
COc1ccc(-c2coc3c(C(=O)NCC4CC4)cccc23)c(C)c1	276	-2	56*	2	i	.
SC(COCc1ccccc1)CN1CCN(Cc2ccc3c(c2)OCO3)CC1 (centres undefined)	-55*	-3	-16	-6	i	-12%
Cc1cc(C)cc(NC(=O)c2ccc(Cn3nc(C)c(Cl)c3C)o2)c1	66	2	-2	1	i	-12%
Cc1ccc(C(=O)N2CCN(c3oc(-c4cccs4)nc3C#N)CC2)cc1	.	-1	.	.	.	.
Cc1c(CCC(=O)Nc2nc3ccccc3[nH]2)c(=O)oc2cc(O)ccc12	.	1	.	.	.	.
CC(C)[C@H](NC(=O)C12CC3CC(CC(C3)C1)C2)C(=O)O	.	-6	.	.	.	.
C=CCNCCCCOc1ccccc1-c1ccccc1	-93*	-4	-38	-15	i	6%
CC(=O)c1ccccc1OCCCCN1CCCCC1	-77*	-5	-19	3	i	-12%
COc1ccc(CN2CCCC(N3CCN(c4ccc(OC)cc4)CC3)C2)cc1 (centres undefined)	-58*	1	-6	-4	i	35%
NC(=O)CC(NC(=O)Cc1ccc(Cl)cc1)c1ccc(NC2CCN(Cc3ccccc3)CC2)c([N+](=O)[O-])c1 (centres undefined)	0	-1	-1	-1	i	-7%
O=C(NCc1ccccc1C(F)(F)F)c1cccc2c1C(=O)c1ccc(N3CCCCC3)cc1S2(=O)=O	56	-17	33*	-1	i	25%
Oc1ccc(Cl)cc1N=Nc1ccccc1	12	-1	6	-1	i	18%
Cc1ccc(N(CC2=NCCN2)c2cccc(O)c2)cc1	-63*!	-3	-67	2	i	-10%[56.9 µM]
O=C1NC(=S)N/C1=C/c1cc([N+](=O)[O-])ccc1O	-107*	-8	-5	-7	i	-52%
COc1cccc(C2C(C(=O)c3cccs3)=C(O)C(=O)N2c2cc(C)on2)c1 (centres undefined)	-55*	8	10	5	i	-19%
O=C(Nc1ccccc1)Nc1ccc(C(=O)N2CCCC2)cc1	-1	2	-9	-62*	i	13%
CC12CCC(=O)N1C(C(=O)Nc1nccs1)CS2 (centres undefined)	8	-8	79*	-1	i	-27%
Cn1nccc1/C=C(/C#N)S(=O)(=O)c1ccccc1	-56*	6	1	13	i	-93%[56.9 µM]
Cc1cc(OCC(=O)OCCOc2ccccc2)ccc1Cl	.	9	.	.	.	.
COc1cc2c(cc1OC)CN(CCC(=O)c1ccc(Br)cc1)CC2	-53*	-7	-18	52	i	?
CCNC(=O)CSc1cc(C)c2ccccc2n1	.	-1	.	.	.	.
CC(C)(C)C1CCC(N2CCN(c3ccccc3)CC2)CC1 (centres undefined)	-53*	-9	1	0	i	19%
COc1ccc(C(CNC(=O)c2cccc(N(C)C)c2)N2CCCC2)cc1 (centres undefined)	-2	1	-5	-3	i	5%
S=c1[nH]nc(-c2n[nH]c3c2CCC3)n1N=Cc1c[nH]c2ccccc12	.	.	.	0	.	.
O=C(NCCN1CCOCC1)c1ccc(Cl)cc1	-69*	-13	-71	4	i	-3%[56.9 µM]
SMILES	D3 antag	LDHA inh	D3 ag	PI4K2A block	Akt phos inh	RGS4 inh
Cc1ccccc1OCCCC(=O)NCc1ccco1	-123*	-3	2	5	-101%*	-17%
CC(C)C(NCC(N)=O)c1cccs1 (centres undefined)	.	-20	.	.	.	.
OC(CN1C2=NCCCN2c2ccccc21)c1ccc2c(c1)OCO2 (centres undefined)	-21	0	-1	2	-101%*	1%
Cc1cccc(N2CCN(CC(O)COc3ccc4ccccc4c3)CC2)c1 (centres undefined)	?	-6	47*	-1	i	25%
O=C(O)c1ccccc1Br	.	-2	.	.	.	.
COc1ccccc1/C=N/NC(=O)COCC(=O)N/N=C/c1ccccc1OC	10	-1	-4	-8	i	12%
O=C(Nc1cc(F)cc(F)c1)c1cnc2ccccc2n1	.	7	.	.	.	.
CCc1ccc(/C=C/C(=O)O)cc1	.	8	.	.	.	.
CC(=O)c1c(C)oc2cc(C)c(NS(=O)(=O)c3ccc(C(C)(C)C)cc3)cc12	.	-21	.	.	.	.
CCCS(=O)(=O)N1CCN(c2ccc(N3CCOCC3)nn2)CC1	.	1	.	.	.	.
CC(=O)N1CCC2(CC1)Oc1ccccc1C1CC(c3cccc(OC(F)F)c3)=NN12 (centres undefined)	.	7	.	.	.	.
COc1ccc(OC)c(-n2c(-c3cc(-c4ccc(F)cc4)n[nH]3)n[nH]c2=S)c1	-81*	-11	-3	0	i	-9%
CCOc1ccc(CN2CCN(Cc3cccc4c3OCO4)CC2CCO)cc1 (centres undefined)	-61*	0	-19	2	i	8%
COc1ccc(CNC(=O)c2ccc(-n3ccnc3)c3ccoc23)cc1OC	-76*	3	-6	?	i	.
C=CCc1ccccc1OCCNCc1ccccc1	-88*	-20	-14	-2	i	2%
CCSc1nnc(NC(=O)c2cnccn2)s1	-136*	1	-10	-2	i	-3%
N/C(=N\NS(=O)(=O)c1ccccc1C(F)(F)F)c1ccccn1	1	2	1	-3	i	12%
O=C(c1ccc(F)cc1)N1C2CCC1CC(O)(c1ccc(F)cc1)C2 (centres undefined)	-54*	0	-10	-5	i	-14%
Nc1ccc(S(=O)(=O)c2ccccc2)nc1	-23	1	-4	-6	i	-15%
CC(C)CC(=O)NC(NC(=S)Nc1sc2c(c1C#N)CCCC2)C(Cl)(Cl)Cl (centres undefined)	-83*	-7	-5	-5	i	?
O=C1C2CCCN2C(=O)N1CCCCN1CCN(c2ccc(F)cc2)CC1 (centres undefined)	-75*	-2	-9	-3	i	-23%
O=C(Cn1c(=O)oc2ccccc21)Nc1ccc(-c2nnc3n2CCCCC3)cc1	.	3	.	.	.	.
Cc1cccn2c(=O)c3cc(C(=O)N4CCC(C)CC4)sc3nc12	.	7	.	.	.	.
Cc1cc(NCc2ccccc2)nc2ccccc12	-57*	-2	-5	0	i	-6%
